Rows were chosen to be rich in hits. Some 9% of all compounds tested hit in one or more screens of this group.
PLK1 PBD block: blocks phosphopeptide binding to human PLK1 polo-box domain; P53350; Plk1 PBD binding of FITC phosphopeptide, fluorescence polarization; Potency, µM, usual class: inhibitors; actives 2.8% (n = 360,000); AID 720504; also: series mostly up to about 57 µM; nearly all actives have a fitted effect of over 65% in size
Target sequence (P53350 whole entry, looked up, the tested form may be a part): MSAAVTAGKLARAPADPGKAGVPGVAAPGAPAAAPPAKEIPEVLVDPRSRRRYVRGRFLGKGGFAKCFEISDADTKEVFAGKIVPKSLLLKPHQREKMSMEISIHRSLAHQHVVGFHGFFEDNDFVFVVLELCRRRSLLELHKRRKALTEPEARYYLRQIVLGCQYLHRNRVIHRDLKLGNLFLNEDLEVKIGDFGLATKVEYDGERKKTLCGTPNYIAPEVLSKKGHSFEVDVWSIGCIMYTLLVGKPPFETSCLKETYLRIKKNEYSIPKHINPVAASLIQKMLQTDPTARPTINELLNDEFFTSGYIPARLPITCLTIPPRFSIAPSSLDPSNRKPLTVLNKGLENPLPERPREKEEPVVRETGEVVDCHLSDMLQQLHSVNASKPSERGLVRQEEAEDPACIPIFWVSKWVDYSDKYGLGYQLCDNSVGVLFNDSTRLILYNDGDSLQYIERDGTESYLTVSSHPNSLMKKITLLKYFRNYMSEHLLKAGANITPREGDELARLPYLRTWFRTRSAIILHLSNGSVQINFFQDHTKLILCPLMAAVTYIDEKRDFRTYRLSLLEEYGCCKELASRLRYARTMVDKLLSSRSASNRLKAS
G9a inh: G9a (human) methyltransferase inhibition | AID 504332 | actives 8.8% (n = 350,000) | G9a H3K9 monomethylation, AlphaScreen, 2 h | Potency, µM (highest dose often 102 µM), actives largely listed as inhibitors | Q96KQ7; also: nearly all actives have a fitted effect of over 75% in size
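Methyltransferase reactions run at room temperature for 2 h (20 nM enzyme, 500 nM biotin-H3K9 peptide, 20 uM SAM) after a 15 min compound preincubation; product detected by AlphaScreen beads and anti-H3K9me1 antibody.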
JMJD2A Tudor inh: JMJD2A Tudor domain (human) inhibition; O75164; AlphaScreen JMJD2A-Tudor / H3K4me3 peptide binding; Potency, µM (doses to about 114 µM), hits mostly inhibitors; actives 4.4% (n = 390,000); AID 504339; also: nearly all actives have a fitted effect of over 50% in size
BAZ2B inh: inhibitors of human BAZ2B bromodomain | Q9UIF8 | AlphaScreen BAZ2B-H3K14Ac peptide displacement | Potency, µM (top dose mostly 114 µM), most hits filed as inhibitors | actives 4.4% (n = 360,000); also: nearly all actives have a fitted effect of over 60% in size
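In this displacement format the biotinylated H3(5-23) peptide acetylated at Lys14 serves as ligand at 50 nM, with BAZ2B at 50 nM in PBS pH 7.4 containing 0.01% Tween-20. Donor and acceptor beads are 10 ug/mL final.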
12-LOX inh: ALOX12 (human) lipoxygenase inhibition. P18054. purified 12hLO, xylenol orange hydroperoxide absorbance. Potency, µM (doses to about 108 µM), most hits filed as inhibitors. actives 1.1% (n = 580,000)
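Hydroperoxide product was detected by ferrous iron/xylenol orange as the 573 to 405 nm absorbance ratio. Arachidonic acid at 40 uM (final) was turned over for 30 min at room temperature by 150 nM human 12hLO, pH 7.0 Hepes buffer, after 15 min compound preincubation.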
HP1b binding inh: HP1-beta chromodomain-methylated histone interaction inhibition. P83916. AlphaScreen HP1-beta / biotin-H3K9me3 peptide binding. Potency, µM (titrated, usually from 114 µM), hits mostly inhibitors. actives 0.56% (n = 390,000). AID 540317; also: nearly all actives have a fitted effect of over 70% in size
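HP1-beta protein (50 nM final) preincubated 30 min at room temperature with biotinylated H3(1-18)K9me3 peptide (50 nM) in PBS pH 7.4, 0.01% Tween-20, then compound added for 30 min. AlphaScreen streptavidin donor/nickel chelate acceptor beads (10 ug/mL final), 30 min dark, luminescence read.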
Large screens that a line does not name were inactive. Calls follow the shape of the dose curve; as a rule, active = well fitted curve in the direction sought with a large enough effect; inconclusive = small, poorly fitted or top-dose-only effect, or another doubt; inactive = no such curve, though single readings can be large; an effect the other way counts as inactive or inconclusive.

CC1(C)CC(NC(=O)c2ccc(F)cc2)CC(C)(C)N1	none (no result: G9a inh, JMJD2A Tudor inh, BAZ2B inh, HP1b binding inh)
Cc1ccc(SCc2nc(-c3ccccc3)no2)cc1	none
Cc1cccc(C)c1OCC(=O)N=Nc1c(O)[nH]c2ccc(Br)cc12	none
COC(=O)CSc1nc(-c2ccccc2)cc(-c2ccco2)c1C#N	JMJD2A Tudor inh inconclusive, BAZ2B inh 71µM
COc1ccc(/C=C/C(=O)Nc2cc(S(=O)(=O)N3CCOCC3)ccc2N2CCCC2)cc1OC	BAZ2B inh inconclusive
COc1ccc(OC)c(NC(=O)CSc2n[nH]c(-c3cccnc3)n2)c1	none
Cc1cc(C(=O)NNC(C)Cc2ccccc2)no1 (stereo not given)	12-LOX inh inconclusive (no result: G9a inh, JMJD2A Tudor inh, BAZ2B inh, HP1b binding inh)
COCCn1nnnc1C(c1ccc(OC)c(OC)c1)N1CCc2ccccc21 (stereo not given)	G9a inh inconclusive
Cc1ccc(CN2CCN(/N=C\C(Br)=C\c3ccccc3)CC2)cc1	G9a inh inconclusive, JMJD2A Tudor inh 45µM, BAZ2B inh inconclusive, HP1b binding inh inconclusive
C=CCn1c(-c2ccccc2)c[nH]c1=S	G9a inh inconclusive, JMJD2A Tudor inh 7.9µM, 12-LOX inh inconclusive, HP1b binding inh inconclusive
CC(=O)N[C@H]1C[C@@H](c2nc(-c3ccc4c(c3)OCO4)no2)N(C)C1	none (no result: PLK1 PBD block, G9a inh, JMJD2A Tudor inh, BAZ2B inh, HP1b binding inh)
O=C(CCCc1cccs1)N1CCCC1	none (no result: PLK1 PBD block, G9a inh, JMJD2A Tudor inh, BAZ2B inh, HP1b binding inh)
C/C=C/c1ccc(OCCCNC(C)CC)c(OC)c1 (stereo not given)	PLK1 PBD block inconclusive, G9a inh inconclusive, JMJD2A Tudor inh 1.8µM, BAZ2B inh 32µM, 12-LOX inh inconclusive
CC(=O)N1CCN(Cc2cccc(C#N)c2)CC(O)C1 (stereo not given)	none (no result: PLK1 PBD block, G9a inh, JMJD2A Tudor inh, BAZ2B inh, HP1b binding inh)
CCOc1cccc(C(=O)NC(=S)Nc2cccnc2)c1	G9a inh 10µM, JMJD2A Tudor inh inconclusive
c1ccc(-c2ccccc2OCCCN2CCCCCC2)cc1	G9a inh 3.55µM, JMJD2A Tudor inh 20µM, BAZ2B inh 56.2µM, 12-LOX inh inconclusive, HP1b binding inh inconclusive
Cc1nc2cc(NCc3nc4ccccc4n3Cc3ccccc3)ccc2n1C	JMJD2A Tudor inh inconclusive, BAZ2B inh 44.7µM, HP1b binding inh inconclusive
CCCc1nn2c(=O)cc(CSCC(=O)Nc3nnc(CC)s3)nc2s1	none
O=[N+]([O-])c1ccc(CN2CCSCC2)cc1	G9a inh 25µM, JMJD2A Tudor inh 1.6µM, BAZ2B inh 71µM, HP1b binding inh 25µM
O=S(=O)(c1ccc(NC(=S)NC2CCCC2)cc1)N1CCCC1	PLK1 PBD block 15µM (no result: G9a inh)
Cc1cc2n(n1)CCCN2C(=O)Nc1ccccc1C(F)(F)F	none (no result: PLK1 PBD block)
COCCCn1c(SCC(=O)NC2CCCC2)nnc1-c1ccncc1	none
CCCCNC(=O)Nc1ccccc1C(=O)NCCC	none
CCCCCC(=O)Cc1cc(O)cc2c1C(=O)Oc1cc(O)c(C(=O)O)c(CCCCC)c1O2	PLK1 PBD block 24µM, JMJD2A Tudor inh 79µM, BAZ2B inh inconclusive (no result: 12-LOX inh)
CCOc1ccccc1CN1CCC2(CCN(Cc3ccc(F)cc3)CC2)Oc2ccccc21	12-LOX inh 32µM (no result: PLK1 PBD block, G9a inh, JMJD2A Tudor inh, BAZ2B inh, HP1b binding inh)
O=C(NC(=S)Nc1cccc(O)c1)c1ccco1	G9a inh 50µM, 12-LOX inh inconclusive
CC(O)(c1cccc(F)c1)c1nc(-c2cncnc2)cs1 (stereo not given)	none (no result: G9a inh, JMJD2A Tudor inh, BAZ2B inh, 12-LOX inh, HP1b binding inh)
Cc1cc(N=Nc2ccc(Cl)cc2)cc(CN2CCOCC2)c1O	G9a inh 7.94µM, JMJD2A Tudor inh 15.8µM, BAZ2B inh 10µM, 12-LOX inh inconclusive, HP1b binding inh 39.8µM
CCc1ccc2[nH]c(=O)c(CN(Cc3cccnc3)Cc3nnnn3Cc3ccccc3)cc2c1	none (no result: PLK1 PBD block, G9a inh, BAZ2B inh, 12-LOX inh)
Cc1nc2ccc(S(=O)(=O)NCC(=O)Nc3ccc(C)c(Cl)c3)cc2s1	none (no result: PLK1 PBD block)
COc1cc(C2C(C#N)=C(N)Oc3c2c(-c2ccccc2)nn3-c2ccccc2)cc(OC)c1OC (stereo not given)	G9a inh inconclusive, JMJD2A Tudor inh inconclusive, BAZ2B inh 45µM
CCOc1ccc(S(=O)(=O)N(C)CC(=O)NC2CCCC2)cc1	none
Cc1c2ccccc2nc2c(F)c(NCCO)c(F)c(F)c12	PLK1 PBD block 6.7µM, G9a inh inconclusive
CSCC[C@H](NC(=O)Cc1c(C)c2c(cc(C)c3c(C)c(C)oc32)oc1=O)C(=O)O	12-LOX inh inconclusive
Cc1ccc(-c2c(C)n([O-])c3c([n+]2=O)CCCC3)cc1	PLK1 PBD block inconclusive, JMJD2A Tudor inh 56µM
CN(CC(=O)Nc1ccc2c(c1)CCC2)CC(=O)Nc1ccccc1Br	PLK1 PBD block 6.7µM, JMJD2A Tudor inh 14µM
O=C1CN(C(=O)c2cncs2)CC(OCc2cccc(F)c2)CN1CCc1ccccc1 (stereo not given)	none (no result: PLK1 PBD block, G9a inh, JMJD2A Tudor inh, BAZ2B inh, HP1b binding inh)

Screening data from PubChem BioAssay.
